Assay outcomes: PubChem BioAssay, National Center for Advancing Translational Sciences (NCATS)
Sampled rows, rich in hits. Any-hit rate of the full collection: about 20%.
Pf growth 48h: inhibits P. falciparum growth in the first generation, 48 h. AID 504832. P. falciparum luciferase growth in erythrocytes, 48 h. 310,000 compounds, 5.9% hits. Potency, µM (doses to about 28.7 µM), hits mostly inhibitors
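Firefly luciferase activity from engineered P. falciparum reports growth; inhibitors lower the luminescent signal. Cultures contained 2% hematocrit erythrocytes at 0.1% final parasitemia.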
Shiga toxin inh: inhibitors of Shiga toxin in Vero cells; 290,000 compounds, 9.2% hits; AID 2315; inhibition, % at 38.7 µM; Vero cells, Shiga toxin protein synthesis inhibition reporter; in the data active = inhibition mostly above about 28%, no sharp cut-off; inactive = mostly below about 43%
HCMV inh: blocks human cytomegalovirus replication | HFF cells, HCMV-luciferase reporter, 72 h; stronger effect = lower value | activity change, negative = inhibition, % at 57.5 µM | 410,000 compounds, 4.5% hits | AID 1259415; in the data active = activity change below about -60%; inconclusive = no clear call, values can overlap the other calls; inactive = above about -39%
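Cell-based, HFFs, 1000 cells/well, 16 h 37C; cpds in DMSO + HCMV-luc, MOI 1 PFU/cell; 72 h 37C; OneGlo luminescence after 5 min RT; norm. to buffer vs Salinomycin 10uM.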
Pf growth 96h: P. falciparum growth inhibition at 96 hours; P. falciparum luciferase reporter growth, 96 h; Potency, µM (top dose mostly 28.7 µM), actives largely listed as inhibitors; 320,000 compounds, 6.9% hits; AID 504834
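Plates of compound plus infected erythrocytes (2% hematocrit, 0.05% parasitemia final) incubate 96 hours, 37 C, 5% CO2. Detection reagent added; reduced luminescence from the parasites' luciferase reporter flags inhibition.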
Cycloheximide cs: counter-screen hit for Shiga toxin inhibitors, cycloheximide; cell reporter, cycloheximide protein synthesis inhibition counterscreen; max response, %; 300,000 compounds, 12% hits; in the data active = max response mostly above about 13%, no sharp cut-off; inactive = mostly below about 14%; also: read at 38.3 µM for the half of the compounds with a filed dose
Each line names hits and unclear results; the compound was inactive in the other large screens. Unless noted, calls follow the shape of the dose curve; as a rule, active = well fitted inhibition curve with a large enough effect; inconclusive = small, poorly fitted or top-dose-only effect, or another doubt; inactive = no such curve, though single readings can be large or run the other way.

Cc1cc(N2CCCC2)ccc1NC(=O)COc1cccc(C(F)(F)F)c1	HCMV inh -69.8
O=C(NCCOc1ccccc1)C(c1ccccc1)c1ccccc1	Pf growth 48h inconclusive, Pf growth 96h inconclusive
NNc1ccc(Cl)c(C(=O)O)c1	Shiga toxin inh 95.5, Cycloheximide cs 35.5
O=C(Nc1ccc(Oc2ccccc2)nc1)C1CCCCN1Cc1ccc(O)cc1 (centres undefined)	Pf growth 48h inconclusive, Pf growth 96h inconclusive, Cycloheximide cs 20
COc1ccc(NC(C)c2ccccc2)cc1 (centres undefined)	Shiga toxin inh 84.1, Pf growth 96h inconclusive, Cycloheximide cs 35.3
CC1NC(=O)c2cc3ccccc3cc2-n2c1nc1ccc(F)cc1c2=O (centres undefined)	none (no result: Pf growth 48h, Shiga toxin inh, Pf growth 96h, Cycloheximide cs)
Cc1sc2c(c1C)C(=O)NC(c1cccc(O)c1)N2 (centres undefined)	Pf growth 96h inconclusive, Cycloheximide cs 27 (no result: HCMV inh)
Fc1cccc(NC(=S)Nc2cccc3ccccc23)c1	none
COc1ccccc1-c1noc(-c2cc(OC)c(OC)c(OC)c2)n1	Pf growth 96h inconclusive
Cc1cccc2c(=O)c(C(=O)NCCc3ccccc3)c[nH]c12	Pf growth 96h 4.7µM (no result: Shiga toxin inh)
O=C(Nn1cnc2ccccc2c1=O)c1cccc(Cl)c1	Cycloheximide cs 44
COc1ccccc1NS(=O)(=O)/C=C/c1ccccc1	Pf growth 96h 8.3µM
O=C(Nc1nc(-c2cccc(Br)c2)cs1)Oc1ccccc1	none
COc1cc2c3nnc(-c4ccc(F)cc4)c-3cn(Cc3ccc(C)cc3)c2cc1OC	Pf growth 48h 0.329µM, Pf growth 96h 0.37µM
Cc1ccc(C(=O)OCC(=O)N2CCOCC2)c(C)c1	Cycloheximide cs 18
CCOC(=O)[C@]12CCC=C1N(Cc1ccc(Cl)cc1Cl)C(=O)[C@H](CC(=O)N1CCCCC1)C2	none (no result: Pf growth 48h, Shiga toxin inh, Pf growth 96h, Cycloheximide cs)
CCCCn1nc(C(=O)Nc2ccccc2N2CCCC2)c2ccccc2c1=O	Pf growth 48h inconclusive, Pf growth 96h inconclusive (no result: Shiga toxin inh, Cycloheximide cs)
O=C(CCCSc1nc2ccccc2c(=O)[nH]1)c1ccc(F)cc1	none
O=C(NNC(=O)c1cccc(O)c1)Nc1ccc([N+](=O)[O-])cc1	HCMV inh -96
COc1ccc(-n2nnnc2SCC(=O)N2C(C)CCCC2C)c(OC)c1 (centres undefined)	Pf growth 48h inconclusive, HCMV inh -79 (no result: Pf growth 96h)
Cc1cc(C)cc(NC(=O)COC(=O)CCc2ccc(S(=O)(=O)N3CCOCC3)cc2)c1	none
O=C(/C=C/c1ccco1)Nc1ccc(Cl)c(S(=O)(=O)N2CCOCC2)c1	Pf growth 48h inconclusive, Shiga toxin inh 74.1, HCMV inh -69.4, Cycloheximide cs 19.9
COc1ccc(CCC(=O)NCC(c2ccco2)N2CCc3ccccc32)cc1 (centres undefined)	Pf growth 48h inconclusive (no result: Shiga toxin inh, Cycloheximide cs)
Cc1sc(NC(=O)CSc2nc(N)cc(N)n2)c(C#N)c1C	none
CCc1ccc(NC(=O)N(CCN2CCOCC2)Cc2ccc3c(c2)CCCN3CC)cc1	Pf growth 96h inconclusive, Cycloheximide cs 25 (no result: Pf growth 48h)
CN1CCCC(C)(C(=O)Nc2ccc3scnc3c2)C1 (centres undefined)	none (no result: Pf growth 48h, Shiga toxin inh, Pf growth 96h, Cycloheximide cs)
Cn1c(=O)c2c(ncn2CCOc2cccc(Br)c2)n(C)c1=O	HCMV inh -71
CC(=O)Nc1ccc(NC(=O)c2cc([N+](=O)[O-])cc([N+](=O)[O-])c2)cc1	none
CCOc1ccc(-c2nc(N)ncc2-c2ccc(OC)cc2)c(O)c1	Pf growth 48h inconclusive, Pf growth 96h inconclusive
Cc1ccc(C)c(OCC(=O)NNC(=O)C2CC2)c1	none
CCCS(=O)(=O)C/C(N)=N/OC(=O)c1ccccc1Cl	none
Cn1c(=O)c2c(nc(Oc3cccc(Br)c3)n2C)n(C)c1=O	none
CC(C)Cc1cc(C(=O)N2CCCC(C(=O)c3cc(F)ccc3F)C2)no1 (centres undefined)	Pf growth 96h 4.7µM
Cc1ccccc1Cn1cc(NS(=O)(=O)c2cn(C)nc2C)cn1	HCMV inh -60
